YB-1 expr inh – inhibitors of YB-1 gene expression, primary screen, cell-based, fluorescence | U2OS, qRT-PCR YB-1 vs CDIP delta delta Cp, 16 h; hits give high values; zero = DMSO, each unit about twofold | delta delta Cp (YB-1 minus CDIP) (test concentration not listed) | hit rate 0.37% among 30,000;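 active = delta delta Cp rounded down to an integer at or above 3, about 3 SD of DMSO wells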;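 also: higher means less YB-1 transcript or more CDIP transcript relative to DMSO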
ROS inducer – ROS inducers in U2OS cancer cells, primary screen, cell-based, H2DCF-DA fluorescence | U2OS ROS induction | ROS induction (% of piperlongumine), % at 10 µM | hit rate 2% among 46,000 | AID 624156, 2012; in the data active = ROS induction above about 79%, passing the limit was not always enough;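 also: 0% = DMSO vehicle median and 100% = reference compound median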
Numbers without * were called inactive; . = no result shown. The list is not random: actives were taken first. Their share in the collection is about 2.3%.

SMILES	YB-1 expr inh	ROS inducer
CN1CCN(C(=O)CSc2c(-c3ccccc3)c3cc(Cl)ccc3[nH]c2=O)CC1	.	-1.8
O=C(CSc1nnc(-c2cccnc2)n1-c1ccccc1)N1CCc2ccccc21	.	-0.4
COc1cc2oc(-c3ccccc3)cc(=O)c2c(OC)c1OC	0.513	89.5*
CC(C)NC(=O)Nc1ccc2c(c1)CC(=O)N([C@H](C)CO)C[C@@H](C)[C@@H](CN(C)Cc1ccc(Oc3ccccc3)cc1)O2	-0.155	129.0*
N#Cc1c(C(F)(F)F)cc(-c2cccs2)nc1SCC(=O)Nc1c(F)cccc1F	.	1.7
Oc1ccc2ccccc2c1/C=N/N1CCN(Cc2ccccc2)CC1	.	-0.1
Cc1nn(-c2ccccc2)nc1CNC(=O)c1cc(F)cc2c1OCOC2	.	11.7
COc1ccc(OC)c(N(CC(=O)Nc2cccc(Cl)c2Cl)S(C)(=O)=O)c1	.	-6.9
C[C@@H]1CN([C@H](C)CO)C(=O)CCCn2nncc2CO[C@@H]1CN(C)C(=O)c1ccc2ccn(C)c2c1	0.08	-6.8
Cc1nnc(NCCc2ccccc2)[nH]c1=O	.	-6.4
COc1ccc(-c2noc(CN(C(=O)c3c(-c4ccccc4Cl)noc3C)C(C)C)n2)cc1	.	21.3
c1ccc2c(c1)[nH]c1nc(SCCN3CCOCC3)nnc12	.	8.7
COCCNC(=O)c1c(NC(=O)c2nc(SC)ncc2Cl)sc2c1CCCC2	.	-0.9
Cc1ccc(NS(=O)(=O)c2cc(C(=O)Nc3ccccc3C(=O)N3CCCC3)ccc2Cl)cc1C	.	-5.7
C[C@H](CO)N1C[C@H](C)[C@@H](CN(C)S(=O)(=O)c2cccs2)Oc2ccc(NC(=O)Nc3ccc(C(F)(F)F)cc3)cc2C1=O	0.0869	0.6
Cc1cccn2c(=O)c3cc(C(=O)NCC4CCCO4)c(=N)n(C4CCCCC4)c3nc12 (configuration not stated)	.	95.9*
CC1CCC/C=C/C(=O)c2c(O)cc(O)cc2CC(=O)O1 (configuration not stated)	0.201	90.8*
C[C@@H]1CCCCO[C@@H](CN(C)S(=O)(=O)c2ccccc2)[C@@H](C)CN([C@H](C)CO)C(=O)c2cc(NC(=O)Nc3ccc(F)cc3)ccc2O1	0.21	104.8*
COc1ccc(CN(C)C[C@@H]2Oc3ccc(NC(=O)Nc4c(C)noc4C)cc3CC(=O)N([C@H](C)CO)C[C@H]2C)cc1	-0.379	4.7
C[C@@H]1CCCCO[C@H](CN(C)CC2CCCCC2)[C@@H](C)CN([C@H](C)CO)C(=O)c2cc(NS(=O)(=O)c3ccc(F)cc3)ccc2O1	0.0569	97.8*
CCOC(=O)c1ccc(NC(=O)Cn2c(=O)oc3ccccc32)cc1	.	-21.0
Cc1c(C(=O)O)oc2ccc(S(=O)(=O)NCCc3ccccc3)cc12	.	-5.0
COc1ccc(OC)c(C(O)CNC(=O)CN)c1 (configuration not stated)	-0.422	122.2*
CCOC(=O)c1cnc(Nc2nc3ccccc3s2)nc1CSc1nnc(C)s1	.	1.7
C[C@@H]1CN([C@H](C)CO)C(=O)Cc2cc(NS(=O)(=O)c3ccccc3)ccc2O[C@@H]1CN(C)S(=O)(=O)c1ccccc1	-0.107	13.2
SMILES	YB-1 expr inh	ROS inducer
CNC[C@@H]1Oc2ccc(NS(=O)(=O)c3c(C)noc3C)cc2CC(=O)N([C@H](C)CO)C[C@@H]1C	-0.0517	-6.4
COC(=O)CCCCCCC(=O)N/N=C/c1cc(OC)c(OC)cc1[N+](=O)[O-]	-0.278	118.5*
C[C@@H]1CN([C@H](C)CO)C(=O)Cc2cc(NS(=O)(=O)c3ccccc3)ccc2O[C@H]1CN(C)S(=O)(=O)c1ccccc1	5.14*	1.2
C[C@@H]1CCCCO[C@@H](CN(C)C(=O)CCCN(C)C)[C@@H](C)CN([C@H](C)CO)C(=O)c2cc(NS(=O)(=O)c3ccc(F)cc3)ccc2O1	-0.125	7.8
Cc1noc(C)c1NC(=O)Nc1ccc2c(c1)CC(=O)N([C@@H](C)CO)C[C@@H](C)[C@@H](CN(C)S(=O)(=O)c1c(C)noc1C)O2	-0.143	85.2*
C[C@H](CO)N1C[C@H](C)[C@H](CN(C)S(=O)(=O)c2ccc(F)cc2)Oc2c(NS(=O)(=O)c3ccc(F)cc3)cccc2C1=O	0.193	7.8
C=C(C)c1cccc(C(C)(C)NC(=O)Nc2ccccc2OC)c1	.	24.4
CN(C)c1ccc(/C=C2/C(=O)Nc3ccccc32)cc1	-0.299	9.2
O=C1c2ccccc2C2=Nc3ccccc3SC(c3ccc(F)cc3)C12 (configuration not stated)	.	20.5
Cc1ccc2c(c1)c1nnc(SCCN3CCOCC3)nc1n2Cc1ccccc1	.	113.3*
C[C@@H]1CN([C@H](C)CO)C(=O)Cc2cc(NS(=O)(=O)c3cn(C)cn3)ccc2O[C@@H]1CN(C)C(=O)Nc1ccc(F)cc1	0.214	30.2

Compound activity as filed in PubChem.
